Assay results published in PubChem BioAssay AID652057 (Broad Institute, 2013).
Screen size: about 1,400 compounds; about 1,000 (71%) were called active. No rule for the calls is given here. So high a share suggests a set chosen from earlier hits. These entries were drawn from the full list. Entries with a potency or affinity are not part of this list.

Assay: blockers of HIV-1 envelope-mediated cell-cell fusion – cherry-pick, dose response (AID 652057)
Settings: HeLa-JRFL Env/CEM21 cell fusion, luciferase; series mostly up to 35 µM; activity change, negative = inhibition: at the top concentration

Activity change, negative = inhibition, inactive:
CCCNC(=O)C[C@@H]1C[C@H]2c3cc(NC(=O)c4cccnc4)ccc3O[C@H]2[C@H](CO)O1 51.2%
COc1ccc(CN(C)C[C@@H]2Oc3ccc(NC(=O)Nc4ccc(OC)cc4)cc3C(=O)N([C@H](C)CO)C[C@@H]2C)cc1 -26%
C[C@@H]1CCCCO[C@H](CN(C)C)[C@H](C)CN([C@@H](C)CO)C(=O)c2cc(NS(=O)(=O)c3cn(C)cn3)ccc2O1 31.6%
C[C@@H]1CN([C@@H](C)CO)C(=O)c2cc(NC(=O)c3ccccc3)ccc2O[C@@H](C)CCCCO[C@H]1CN(C)Cc1ccc(C(=O)O)cc1 -13.2%
CNC[C@H]1Oc2c(NC(=O)Nc3ccc(C(F)(F)F)cc3)cccc2C(=O)N([C@@H](C)CO)C[C@H]1C 63.2%
O=C(N[C@@H]1CC[C@H](CCNS(=O)(=O)c2ccc(F)cc2)O[C@@H]1CO)C1CC1 1.98%
CC(C)CNS(=O)(=O)c1ccc(CCC(=O)N2CCN(Cc3ccc4c(c3)OCO4)CC2)cc1 -33.2%
O=C(COC(=O)c1cc(S(=O)(=O)N2CCOCC2)ccc1O)NCc1ccc2c(c1)OCO2 -22%
C[C@H]1NC(=O)[C@@]2(C)[C@H](c3ccccc3)[C@H]3COc4ccccc4[C@@H]3N2C1=O -5.75%
COCC(=O)N1C[C@@H](C)[C@H](OC)CN(C)C(=O)c2ccc(NC(=O)c3ccc(OC)cc3)cc2OC[C@@H]1C 0.438%
Nc1c(S(=O)(=O)c2ccccc2)cnc2c(-c3ccc(F)cc3)cnn12 167%
Cc1cc(Cl)ccc1OCC(=O)NNC(=O)C1CSC2(C)CCC(=O)N12 (stereo unspecified) -4.03%
O=C(Nc1cccc(F)c1)c1cc(S(=O)(=O)N2CCC(C(=O)O)CC2)ccc1F 9.32%
Nc1ncn([C@H]2C[C@H](O)[C@@H](CO)O2)c(=O)n1 12.8%
Nc1nc2c(ncn2[C@@H]2O[C@H](C(=O)NCC(c3ccccc3)c3ccccc3)[C@@H](O)[C@H]2O)c(=O)[nH]1 -7.59%
CCc1cc2c(NCc3ccco3)ncnc2s1 -10.4%
N#C[C@H]1[C@@H](c2ccccc2/C=C/c2ccccc2)[C@@H](CO)N1S(=O)(=O)c1cccc(F)c1 -24%
O=C(Nc1ccc(CN2CCS(=O)(=O)CC2)cc1)c1ccc(C(F)(F)F)cc1 -17.9%
Cc1ccc(-n2nnnc2-c2cnn(-c3ccc(F)cc3)c2C(F)(F)F)cc1 -20.2%
Cc1cccc(C)c1NC(=O)CCCSc1nnc(-c2ccc(Cl)cc2)n1-c1ccccc1 -36.5%
Cn1c(SCc2nc(-c3ccc(Cl)cc3)no2)nnc1-c1cccs1 -26.3%
COc1ccc(-c2c(C)nn3c(C(F)(F)F)cc(C)nc23)cc1 -9.71%
O=C(CN1CCN(Cc2ccc(Cl)cc2)C1=O)NCCCN1CCN(c2ccc(F)cc2)CC1 -19.3%
C[C@H]1CN([C@@H](C)CO)C(=O)c2cccc(NC(=O)C3CCCCC3)c2O[C@H]1CN(C)S(C)(=O)=O 12.7%
COCC(=O)N(C)C[C@H]1Oc2ncc(Br)cc2C(=O)N([C@H](C)CO)C[C@H]1C 2.66%
CCCNC(=O)N1[C@H](C#N)[C@H](c2ccc(-c3cccc(OC)c3)cc2)[C@@H]1CO -9.82%
COc1ccccc1C#Cc1ccc([C@H]2[C@H](C#N)N(C(=O)C3CCCC3)[C@H]2CO)cc1 -0.57%
N#C[C@@H]1[C@H](c2ccc(-c3cccc(F)c3)cc2)[C@H](CO)N1C(=O)c1cccnc1 -19.2%
CCCNC(=O)N1[C@H](C#N)[C@H](c2ccc(-c3ccc(C(=O)N(C)C)cc3)cc2)[C@@H]1CO -34.4%
O=S(=O)(NCC[C@H]1CC[C@H](NS(=O)(=O)c2ccccc2Cl)[C@H](CO)O1)c1ccc(Cl)cc1 12.1% [at 30 µM]
O=S(=O)(NCC[C@@H]1CC[C@@H](NS(=O)(=O)c2ccccc2Cl)[C@H](CO)O1)c1ccc(Cl)cc1 15.1%
COc1ccc(-c2nn(C)c(=O)c3ccccc23)cc1NC(=O)COc1ccccc1 12.3%
COc1ccc(OCC(=O)Nc2cc(-c3nn(C)c(=O)c4ccccc34)ccc2OC)cc1 -17.9%
COc1ccc(NS(=O)(=O)c2ccc3c(c2)OCCO3)cc1OC -3.46%
COc1ccc(N2CCn3c2nc2c3c(=O)n(CCCc3ccccc3)c(=O)n2C)c(OC)c1 15% [at 16 µM]
CCOC(=O)C(C)Oc1cccc2c(=O)n(CC(=O)NCCc3ccc(OC)c(OC)c3)ccc12 (stereo unspecified) 17.4%
COc1ccc(-c2cn(CC[C@H]3CC[C@H](NS(=O)(=O)c4ccccc4C)[C@H](CO)O3)nn2)cc1 -1.92%
O=C(Cc1ccncc1)N[C@H]1CC[C@@H](CCn2cc(-c3ccccc3F)nn2)O[C@@H]1CO 12.9%
O=C(CCN1CCCCC1)N[C@@H]1CC[C@@H](CCn2cc(-c3ccccc3)nn2)O[C@@H]1CO 8.65%
O=C(CCN1CCCCC1)N[C@H]1CC[C@H](CCn2cc(-c3ccccc3)nn2)O[C@@H]1CO 8.36%
Cc1ccc(C2CC(=O)c3cnc(N4CCc5ccccc5C4)nc3C2)cc1 (stereo unspecified) -20.6%
COc1ccccc1N/C(N)=N/c1nc(CSc2ccc(C)cc2)cc(=O)[nH]1 -12.1%
COc1ccc(NC(=O)C2(C)CCN2Cc2ccccc2OC(F)F)cc1OC (stereo unspecified) -7.99%
CCCc1cc(C(=O)NCc2ccc(OC)cc2)no1 10.3%
CCCCCCCCCCn1c2c(c(=N)c3c1CCC3)CCC2 94.2% [at 16 µM]
C[C@H](CO)N1C[C@H](C)[C@@H](CN(C)CC2CC2)Oc2ccc(NS(C)(=O)=O)cc2CC1=O 14.9%
C[C@@H]1CN([C@@H](C)CO)C(=O)c2cc(NC(=O)c3ccncc3)ccc2O[C@@H]1CN(C)Cc1ccncc1 -15.1%
C[C@@H]1CN([C@@H](C)CO)C(=O)c2cc(NC(=O)c3ccncc3)ccc2O[C@H]1CN(C)Cc1ccncc1 -2.02%
C[C@H](CO)N1C[C@H](C)[C@H](CN(C)Cc2ccccc2)Oc2c(NC(=O)Nc3ccc4c(c3)OCO4)cccc2C1=O 87%
COc1ccc(NC(=O)CN2CCC(C(N)=O)(N3CCCCC3)CC2)cc1 -13.8%
CCc1ccc(C(=O)CN2C(=O)NC(C)(c3ccc(C)cc3)C2=O)cc1 (stereo unspecified) -3.01%
C=CC[n+]1c(-c2ccc(OC)c(OC)c2)csc1NNC(=O)Nc1ccccc1 22.5%
CC(=O)c1ccc([C@H]2C[C@@]34CN(C(=O)OC(C)(C)C)S(=O)(=O)[C@H]3C[C@H]2O4)cc1 -21.5%
CO[C@@H]1CN(C)C(=O)c2cc(NS(=O)(=O)c3ccc(C)cc3)ccc2OC[C@H](C)N(C(=O)NC(C)C)C[C@@H]1C 58.5%
O=C(C[C@@H]1C[C@H]2c3cc(NC(=O)C4CCC4)ccc3O[C@H]2[C@H](CO)O1)NCC(F)(F)F 23.8%
COc1ccc(N2CCN(C(=O)C3CCC(Cn4c(=S)[nH]c5ccccc5c4=O)CC3)CC2)cc1 (stereo unspecified) -2.4%
C[C@@H]1CN([C@H](C)CO)S(=O)(=O)c2ccc(C#Cc3cccc(F)c3)cc2O[C@@H]1CN(C)C(=O)CN1CCOCC1 -5.15%
Cc1[nH]c2ccccc2c1/C=N\NC(=O)c1ccccc1Cl 12.4%
CCn1c(/C=C/N(C)c2ccccc2)[n+](CC)c2ccc(Cl)cc21 -4.27%
O=C(C[C@H]1C[C@H]2c3cc(NC(=O)C4CCC4)ccc3O[C@H]2[C@H](CO)O1)NCc1ccc2c(c1)OCO2 -8.88%
Cc1nc2ccccc2c2oc(C(=O)NCc3ccc4c(c3)OCO4)cc12 14.1%
O=C(Nc1cc2c3c(c1)CC(=O)N3CCC2)c1ccc(Cl)cc1 36.2%
COC(=O)[C@]12CCCCC=C1N(Cc1ccco1)C(=O)[C@H](CC(=O)NCCc1ccccc1OC)C2 -2.88%
Cc1nn(C)c(Cl)c1NC(=O)OCc1ccc(Cl)cc1Cl 11.7%
COc1ccc(CCNC(=O)COC(=O)c2cccn2C)cc1 -14%
O=C(Nc1cccn(Cc2c(Cl)cccc2Cl)c1=O)c1ccc(Cl)cc1 33.5%
O=C(c1ccccc1F)N1CCN(Cc2cccc(Cl)c2)CC1 -4.77%
COc1ccccc1S(=O)(=O)Cc1ccc(C(=O)N2CCN(c3cccc(Cl)c3)CC2)o1 29.9%
Cc1ccc(NC(=O)c2ccc(OCC3CCCO3)cc2)cc1Cl (stereo unspecified) 107%
Cn1c(CN2CCCCC2)nc2cc(NC(=O)c3ccc(Cl)cc3)ccc21 8.53%
O=C(COc1ccc(-n2cnnn2)cc1)Nc1ccc(F)c(F)c1 -25.8%
CNC[C@H]1Oc2c(NC(=O)Nc3ccc4c(c3)OCO4)cccc2C(=O)N([C@H](C)CO)C[C@@H]1C 1.72%
COC(=O)[C@H](Cc1ccccc1)NC(=O)Cn1cnc(C(=O)Nc2ccc(C)c(C)c2)n1 4.14%
CCOc1ccc(-c2cc(CCCC(=O)Nc3cccc(OC)c3)no2)cc1 -22.4%
O=C(Cc1ccc(Cl)cc1Cl)Nc1ccncc1 -15.4%
C[C@@H]1CN([C@@H](C)CO)C(=O)c2cc(NS(=O)(=O)c3ccccc3)ccc2O[C@H]1CN(C)Cc1ccc(Oc2ccccc2)cc1 -26.4%
Cc1onc(-c2ccccc2)c1C(=O)Nc1ccc(Br)cc1Cl 13.9%
Cc1onc(-c2ccccc2)c1C(=O)NC(=S)NNC(=O)c1ccc(O)cc1 -13.1%
O=C(C[C@@H]1C[C@@H]2c3cc(NC(=O)C4CCC4)ccc3O[C@@H]2[C@@H](CO)O1)NCC(F)(F)F 13%
Cc1ccc(S(=O)(=O)N(C)c2ccc(C(=O)N3CCN(Cc4ccc5c(c4)OCO5)CC3)cc2)cc1 -15.9%
c1ccc2c(c1)OCC(CNc1ncnc3nc[nH]c13)O2 (stereo unspecified) -65.2%
Cc1nc2sc(C(c3ccco3)N3CCC(Cc4ccccc4)CC3)c(O)n2n1 (stereo unspecified) 11.1%
Cc1cc(C)c(CN2CCN(C(=O)Cn3cnc4c(NCc5ccccc5)ncnc43)CC2)c(C)c1 -26.3%
N#Cc1c(NCc2ccccc2)ccnc1NCc1cccnc1 -29.1%
C[C@@H]1CN([C@@H](C)CO)C(=O)c2cc(C3=CCCC3)cnc2O[C@@H]1CN(C)Cc1ccc(C(=O)O)cc1 -5.8%
C[C@H]1CN([C@@H](C)CO)C(=O)c2cccc(NC(=O)Nc3ccc(C(F)(F)F)cc3)c2O[C@H]1CN(C)S(=O)(=O)c1ccccc1 -3.18%
